According to PubChem BioAssay AID1159580 (chemical genetic matrix, 2015):
In all, about 5,500 compounds went through this assay and about 2,000 (36%) were called active. About 18% were inconclusive and are not listed. Rule as the data show it: active = normalized growth mostly below about 0.91 (no sharp cut-off); inconclusive = no clear call, values can overlap the other calls; inactive = mostly above about 0.92. This is one part of the list.

Test: chemical genetic growth profiling, strain panel (AID 1159580);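 also: tested at 20 µM; growth read once vehicle control cultures reached saturation at 30 °C; 1 = growth at the plate median or of vehicle wells; lower values mean less growth of the strain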
Details: growth OD

Measured: normalized growth

CCOC(=O)[C@H](CCc1ccccc1)N[C@@H](C)C(=O)N1Cc2ccccc2C[C@H]1C(=O)O
inactive: S. cerevisiae deletion strains, locus YJR043C, strain POL32, stronger effect = lower value 1.02 | S. cerevisiae deletion strains, locus YJR066W, strain TOR1, stronger effect = lower value 0.98 | S. cerevisiae deletion strains, locus YKL009W, strain mrt4, stronger effect = lower value 0.994 | S. cerevisiae deletion strains, locus YKL068W, stronger effect = lower value 1 | S. cerevisiae deletion strains, locus YKL085W, strain MDH1 (second series), stronger effect = lower value 1.01 | S. cerevisiae deletion strains, locus YKL085W, strain MDH1, stronger effect = lower value 1.01 | S. cerevisiae deletion strains, locus YKL160W, strain elf1, stronger effect = lower value 0.975 | S. cerevisiae deletion strains, locus YKL190W, strain CNB1, stronger effect = lower value 1.01 | S. cerevisiae deletion strains, locus YKR001C, strain vps1, stronger effect = lower value 0.986 | S. cerevisiae deletion strains, locus YKR026C, strain gcn3, stronger effect = lower value 0.994 | S. cerevisiae deletion strains, locus YKR091W, strain srl3, stronger effect = lower value 1 | S. cerevisiae deletion strains, locus YLL001W, strain dnm1, stronger effect = lower value 0.998 | S. cerevisiae deletion strains, locus YLL026W, stronger effect = lower value 1.01 | S. cerevisiae deletion strains, locus YLL041C, strain sdh2, stronger effect = lower value 0.998 | S. cerevisiae deletion strains, locus YLR027C, strain aat2, stronger effect = lower value 0.994 | S. cerevisiae deletion strains, locus YLR039C, strain RIC1, stronger effect = lower value 1.05 | S. cerevisiae deletion strains, locus YLR058C, strain SHM2, stronger effect = lower value 1.01 | S. cerevisiae deletion strains, locus YLR102C, strain apc9, stronger effect = lower value 1.01 | S. cerevisiae deletion strains, locus YLR113W, strain HOG1, stronger effect = lower value 0.963 | S. cerevisiae deletion strains, locus YLR221C, strain rsa3, stronger effect = lower value 1.02 | S. cerevisiae deletion strains, locus YLR258W, strain gsy2, stronger effect = lower value 0.999 | S. cerevisiae deletion strains, locus YLR262C, strain YPT6 (second series), stronger effect = lower value 0.995 | S. cerevisiae deletion strains, locus YLR262C, strain YPT6, stronger effect = lower value 1.07 | S. cerevisiae deletion strains, locus YLR268W, strain sec22, stronger effect = lower value 1 | S. cerevisiae deletion strains, locus YLR320W, strain mms22, stronger effect = lower value 0.996 | S. cerevisiae deletion strains, locus YLR330W, strain CHS5, stronger effect = lower value 1 | S. cerevisiae deletion strains, locus YLR342W, strain FKS1 (second series), stronger effect = lower value 1.02 | S. cerevisiae deletion strains, locus YLR342W, strain FKS1, stronger effect = lower value 1.02 | S. cerevisiae deletion strains, locus YLR357W, strain rsc2, stronger effect = lower value 0.975 | S. cerevisiae deletion strains, locus YLR370C, strain arc18, stronger effect = lower value 0.985 | S. cerevisiae deletion strains, locus YLR371W, strain rom2, stronger effect = lower value 1.01 | S. cerevisiae deletion strains, locus YLR384C, strain iki3, stronger effect = lower value 1.01 | S. cerevisiae deletion strains, locus YLR418C, strain cdc73, stronger effect = lower value 1 | S. cerevisiae deletion strains, locus YML016C, strain PPZ1, stronger effect = lower value 1 | S. cerevisiae deletion strains, locus YML032C, strain rad52, stronger effect = lower value 1 | S. cerevisiae deletion strains, locus YML120C, strain ndi1, stronger effect = lower value 0.996 | S. cerevisiae deletion strains, locus YML124C, strain tub3, stronger effect = lower value 1.01 | S. cerevisiae deletion strains, locus YMR058W, strain fet3, stronger effect = lower value 1.01 | S. cerevisiae deletion strains, locus YMR078C, strain ctf18, stronger effect = lower value 1 | S. cerevisiae deletion strains, locus YMR125W, strain sto1, stronger effect = lower value 0.989 | S. cerevisiae deletion strains, locus YMR129W, stronger effect = lower value 0.989 | S. cerevisiae deletion strains, locus YMR205C, strain PFK2, stronger effect = lower value 1 | S. cerevisiae deletion strains, locus YMR223W, strain ubp8, stronger effect = lower value 1.02 | S. cerevisiae deletion strains, locus YMR231W, strain pep5, stronger effect = lower value 0.999 | S. cerevisiae deletion strains, locus YMR307W, strain GAS1, stronger effect = lower value 0.979 | S. cerevisiae deletion strains, locus YNL067W, strain RPL9B, stronger effect = lower value 0.995 | S. cerevisiae deletion strains, locus YNL071W, strain lat1, stronger effect = lower value 0.998 | S. cerevisiae deletion strains, locus YNL183C, strain NPR1, stronger effect = lower value 0.949 | S. cerevisiae deletion strains, locus YNL209W, strain ssb2, stronger effect = lower value 0.994 | S. cerevisiae deletion strains, locus YNL233W, strain BNI4, stronger effect = lower value 0.994 | S. cerevisiae deletion strains, locus YNL248C, strain rpa49, stronger effect = lower value 0.957 | S. cerevisiae deletion strains, locus YNL250W, strain rad50, stronger effect = lower value 1.01 | S. cerevisiae deletion strains, locus YNL271C, strain bni1, stronger effect = lower value 1.02 | S. cerevisiae deletion strains, locus YNL298W, strain CLA4, stronger effect = lower value 1.01 | S. cerevisiae deletion strains, locus YNL307C, strain MCK1, stronger effect = lower value 1.02 | S. cerevisiae deletion strains, locus YNL322C, strain KRE1 (second series), stronger effect = lower value 0.996 | S. cerevisiae deletion strains, locus YNL322C, strain KRE1, stronger effect = lower value 1.01 | S. cerevisiae deletion strains, locus YNR049C, strain mso1, stronger effect = lower value 1 | S. cerevisiae deletion strains, locus YNR052C, strain pop2, stronger effect = lower value 1.01 | S. cerevisiae deletion strains, locus YOL006C, strain TOP1, stronger effect = lower value 0.987 | S. cerevisiae deletion strains, locus YOL012C, strain htz1 1.52 | S. cerevisiae deletion strains, locus YOL147C, strain pex11, stronger effect = lower value 1.01 | S. cerevisiae deletion strains, locus YOR001W, strain rrp6, stronger effect = lower value 1.01 | S. cerevisiae deletion strains, locus YOR061W, strain CKA2, stronger effect = lower value 1.01 | S. cerevisiae deletion strains, locus YOR069W, strain VPS5, stronger effect = lower value 1 | S. cerevisiae deletion strains, locus YOR070C, strain gyp1, stronger effect = lower value 1.01 | S. cerevisiae deletion strains, locus YOR080W, strain dia2, stronger effect = lower value 1.01 | S. cerevisiae deletion strains, locus YOR083W, strain WHI5, stronger effect = lower value 0.963 | S. cerevisiae deletion strains, locus YOR106W, strain vam3, stronger effect = lower value 0.989 | S. cerevisiae deletion strains, locus YOR136W, strain idh2, stronger effect = lower value 1.01 | S. cerevisiae deletion strains, locus YOR144C, strain elg1, stronger effect = lower value 1.01 | S. cerevisiae deletion strains, locus YOR184W, strain ser1, stronger effect = lower value 1 | S. cerevisiae deletion strains, locus YOR231W, strain MKK1, stronger effect = lower value 0.974 | S. cerevisiae deletion strains, locus YOR265W, strain rbl2, stronger effect = lower value 1.02 | S. cerevisiae deletion strains, locus YOR270C, strain vph1, stronger effect = lower value 0.853 | S. cerevisiae deletion strains, locus YOR290C, strain snf2, stronger effect = lower value 0.972 | S. cerevisiae deletion strains, locus YOR316C, strain cot1, stronger effect = lower value 1.02 | S. cerevisiae deletion strains, locus YPL051W, strain arl3, stronger effect = lower value 0.995 | S. cerevisiae deletion strains, locus YPL078C, strain atp4, stronger effect = lower value 0.98 | S. cerevisiae deletion strains, locus YPL106C, strain sse1, stronger effect = lower value 1 | S. cerevisiae deletion strains, locus YPL240C, strain hsp82, stronger effect = lower value 1.02 | S. cerevisiae deletion strains, locus YPL241C, strain CIN2, stronger effect = lower value 1.01 | S. cerevisiae deletion strains, locus YPL256C, strain CLN2, stronger effect = lower value 0.962 | S. cerevisiae deletion strains, locus YPR119W, strain clb2, stronger effect = lower value 1 | S. cerevisiae deletion strains, locus YPR141C, strain kar3, stronger effect = lower value 1.01 | S. cerevisiae deletion strains, locus YPR163C, strain tif3, stronger effect = lower value 1.01 | S. cerevisiae deletion strains, locus YPR167C, strain met16, stronger effect = lower value 1.01 | S. cerevisiae deletion strains, strain wtn01, stronger effect = lower value 1 | S. cerevisiae strains, strain wild type, stronger effect = lower value 1.01
